Assay outcomes (PubChem BioAssay)
Compounds with a hit are over-represented: about 18% of the library has one in this group of screens.
TDP1 block: TDP1 (human) enzyme inhibition; Q9NUW8; recombinant TDP1, AlphaScreen DNA substrate cleavage; Potency, µM (doses to about 130 µM), inactives show at the top dose activity change, negative = inhibition, usual class: inhibitors; 350,000 tested, 0.28% active; AID 485290; note: nearly all actives have a fitted effect of over 40% in size
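Tdp1 1 nM final; 15 min RT w/ cpd; substrate 15 nM, 5 min; beads 10 ug/ml, 10 min; AlphaScreen read. Neg ctrl: no enzyme.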
PLK1 PBD inh: PLK1 (human) polo-box domain binding inhibition; P53350; AID 720504; Plk1 PBD binding of FITC phosphopeptide, fluorescence polarization; Potency, µM, for inactives: max response, negative = inhibition, actives largely listed as inhibitors; 360,000 tested, 2.8% active; note: series mostly up to about 57 µM; nearly all actives have a fitted effect of over 65% in size
TDP1 cell CPT: growth inhibition of DT40 Tdp1-/-;hTDP1 cells with camptothecin (screen for TDP1 inhibitors); chicken DT40 Tdp1-/-;hTDP1 cells + 20 nM CPT, ATP luminescence, 48 h; 420,000 tested, 12% active; AID 686979; Potency, µM (top dose mostly 46.2 µM), inactives show at the highest dose activity change, negative = growth inhibition, hits mostly inhibitors; note: nearly all actives have a fitted effect of over 55% in size
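Chicken DT40 Tdp1-/- cells stably complemented with human TDP1 were seeded at 400 cells/well in medium containing 20 nM camptothecin, exposed to pin-transferred compounds, and grown at 37 °C for at least 48 hr. Viability was read as ATP luminescence.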
DT40 TDP1 no CPT: qHTS for Inhibitors of human tyrosyl-DNA phosphodiesterase 1 (TDP1): qHTS in cells in absence of CPT | DT40 Tdp1-/- hTDP1 cells, no CPT, ATP luminescence, 48 h | Potency, µM (doses to about 46.2 µM), for the others: at the top dose activity change, negative = growth inhibition, usual class: inhibitors | 420,000 tested, 15% active; note: nearly all actives have a fitted effect of over 55% in size
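Compound effects on proliferation are scored in DT40 Tdp1-/-;hTDP1 cells in the absence of CPT. ATP levels (CellTiter-Glo luminescence) are recorded after a ≥48 hr, 37 °C incubation.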
GCN5L2 inh: blocks human GCN5L2 histone acetyltransferase; Q92830; GCN5L2 HAT assay, ThioGlo1 CoA-SH fluorescence; Potency, µM (doses to about 58.9 µM), inactives show at the top dose activity change, negative = inhibition, usual class: inhibitors; 390,000 tested, 0.21% active; AID 504327
Target sequence (Q92830 whole entry, looked up): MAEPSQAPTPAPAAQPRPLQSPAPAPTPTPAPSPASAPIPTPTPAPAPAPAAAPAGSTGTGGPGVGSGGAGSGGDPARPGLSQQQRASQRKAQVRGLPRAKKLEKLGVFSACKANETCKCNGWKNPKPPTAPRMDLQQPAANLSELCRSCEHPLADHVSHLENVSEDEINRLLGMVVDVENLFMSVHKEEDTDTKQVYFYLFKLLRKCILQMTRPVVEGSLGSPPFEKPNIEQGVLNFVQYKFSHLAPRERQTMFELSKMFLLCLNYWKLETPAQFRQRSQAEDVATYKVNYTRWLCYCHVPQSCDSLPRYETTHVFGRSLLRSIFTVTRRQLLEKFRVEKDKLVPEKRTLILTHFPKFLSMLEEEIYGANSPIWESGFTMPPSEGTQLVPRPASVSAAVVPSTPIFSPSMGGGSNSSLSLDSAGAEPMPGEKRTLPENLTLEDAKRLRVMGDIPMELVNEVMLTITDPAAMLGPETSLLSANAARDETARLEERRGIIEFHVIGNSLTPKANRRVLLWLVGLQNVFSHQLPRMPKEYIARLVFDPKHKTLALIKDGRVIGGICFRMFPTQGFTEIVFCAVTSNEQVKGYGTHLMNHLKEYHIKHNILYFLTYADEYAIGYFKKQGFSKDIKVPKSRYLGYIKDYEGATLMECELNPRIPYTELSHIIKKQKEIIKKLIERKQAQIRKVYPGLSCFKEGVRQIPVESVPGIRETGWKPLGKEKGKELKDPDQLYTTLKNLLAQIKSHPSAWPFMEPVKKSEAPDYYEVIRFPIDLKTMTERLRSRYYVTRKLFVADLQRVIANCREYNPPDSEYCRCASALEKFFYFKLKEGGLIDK
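Fluorescence readout, Ex340nm/Em540nm: ThioGlo1 (50uM final) reacts with free CoA thiol released as 20nM GCN5L2 acetylates H3(1-25) peptide (75uM) using acetyl-CoA (70uM). Compound and enzyme sat 15 min beforehand; 20 min room-temperature reaction.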
VDR inh: inhibitors of human vitamin D receptor; P11473; VDR-SRC2-3 peptide fluorescence polarization, 2 h; Potency, µM, without a hit: max response, negative = inhibition, actives largely listed as inhibitors; 400,000 tested, 0.93% active; AID 504847
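FP read-out; VDR + SRC2-3 coactivator peptide; 23 nl compound by pintool; 2 h RT incubation; reagents held at 4 deg C, protected from light.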
The depositor's hits bear a star; ? = inconclusive; . = no result given; [ ] = another dose, or the depositor's remark. Calls come from the whole dose curve; as a rule, active = well fitted curve in the direction sought with a large enough effect; inconclusive = small, poorly fitted or top-dose-only effect, or another doubt; inactive = no such curve, though single readings can be large; an effect the other way counts as inactive or inconclusive. % is set by controls: 0 for no effect and ±100 for the full control effect; potency is the fitted concentration of half-maximal effect.

SMILES	TDP1 block	PLK1 PBD inh	TDP1 cell CPT	DT40 TDP1 no CPT	GCN5L2 inh	VDR inh
Fc1ccc(CSc2nc3ccccc3[nH]2)c2ccccc12	5%	-4%	?	21µM*	-5%	-1%
CCCOC1(C(F)(F)F)NC(=O)N(c2cccc(Cl)c2)C1=O (stereo not given)	2%	.	.	.	1%	16%
Cc1ccc(C2=NN(C(=O)CSc3nc4ncc(Cl)cc4[nH]3)C(c3ccco3)C2)cc1 (stereo not given)	-3%	-5%	16%	-3%	-12%	5%
C=CS(=O)(=O)N(Cc1ccccc1Br)[C@H](CO)Cc1ccccc1	.	-7%	7.9µM*	7.1µM*	.	-6%
COc1ccccc1N(C)S(=O)(=O)c1ccc(C)c(C(=O)Nc2nccs2)c1	1%	8%	-5%	?	-7%	-14%
Cc1cc2cc(C)c3nnc(SCC(=O)N4CCN(C(=O)c5ccco5)CC4)n3c2cc1C	.	-5%	?	12µM*	.	8%
Cc1cccc(-n2ncc3c2CCCC3NC(=O)CCN2Cc3ccccc3C2=O)c1C (stereo not given)	5%	2%	?	?	5%	0%
Cc1cccc(OCc2occc2C(=O)Nc2cccc(-n3cnnn3)c2)c1	4%	-10%	-23%	0%	5%	-2%
O=C(NC1CCCCC1)C(c1cccnc1)N(C(=O)CCl)c1ccc(F)cc1 (stereo not given)	4%	-7%	0.52µM*	0.58µM*	2%	-8%
COc1cc(C(CCN2CCCC2)c2c(OC)cc(OC)c3c2OC(=O)CC3c2ccc(N(C)C)cc2)cc(OC)c1OC (stereo not given)	20%	.	.	.	.	-5%
NC(Cc1ccc(C(F)(F)F)cc1)c1csc(NC(=O)Nc2ccccc2)n1 (stereo not given)	.	0%	13µM*	?	.	.
CC(C)NC(=O)C1(C#N)C=C1c1ccccc1 (stereo not given)	.	-5%	?	16µM*	.	.
Cc1ccc(S(=O)(=O)N(CC(=O)Nc2c(C)cccc2C)c2cccc(Cl)c2)cc1	6%	.	?	15µM*	1%	5%
O=C(OCC(O)C(O)C(O)C(SCc1ccccc1)SCc1ccccc1)c1ccccc1 (stereo not given)	.	1%	29µM*	?	.	13%
NS(=O)(=O)c1ccc(CNC(=S)Nc2ccc(Cl)c(Cl)c2)cc1	3%	-25%	-17%	?	-4%	-8%
O=C(Cc1coc2cc3c(cc12)CCC3)NC1CCCCCCC1	-3%	-5%	?	0.021µM*	12%	12%
COc1ccccc1-c1noc(-c2ccc(NC(C)C)c([N+](=O)[O-])c2)n1	9%	.	?	?	-4%	8%
NC(Cc1ccc(Cl)cc1)c1csc(NC(=O)Nc2ccccc2)n1 (stereo not given)	.	-6%	13µM*	15µM*	.	.
Cc1ccc(C(C#N)c2ccc(C(=O)c3ccc(F)cc3)cc2)cc1 (stereo not given)	.	-11%	23µM*	8.2µM*	4%	-15%
Nc1ccc(NC(=O)CCN2CCOCC2)cc1	6%	-9%	-2%	-14%	-7%	-4%
NC(=O)c1c(N)sc2c1CCCC2	-10%	24µM*	-4%	6%	-8%	-28%
CCOC(=O)C1CCN(CC(=O)c2ccc(O)c(C)c2O)CC1	1%	-19%	?	?	-8%	-11%
CCOC(=O)c1ccc(S(=O)(=O)N2CCN(CC(O)COc3ccc(C#N)cc3)CC2)cc1 (stereo not given)	.	-3%	?	18µM*	-16%	15%
Cc1ccc(SCc2[nH]nc3c2C(c2ccco2)C(C#N)=C(N)O3)cc1 (stereo not given)	5%	9.5µM*	?	?	-16%	-91%
CC(C(=O)NC(C)(C)C)N(C(=O)CS(=O)CC(=O)Nc1ccc(F)cc1)C1CCCC1 (stereo not given)	9%	-3%	12%	-4%	0%	-12%
SMILES	TDP1 block	PLK1 PBD inh	TDP1 cell CPT	DT40 TDP1 no CPT	GCN5L2 inh	VDR inh
COc1ccc(-c2cc(C(F)F)n3ncc(C(=O)Nc4cc(OC)ccc4OC)c3n2)cc1	2%	.	-23%	?	-2%	11%
CC(C)(C)OC(=O)[C@H](Cc1ccccc1)NC(=O)c1ncn2c1c(=O)[nH]c1ccc(Br)cc12	.	-24%	4.6µM*	3.3µM*	.	.
COc1cc(=O)n2c(c1C(=O)N(C)Cc1nonc1C)CCN(Cc1ccccc1Cl)CC2	.	.	5%[9.04 µM]	-3%	.	.
Cc1cccn2c(=O)cc(CSc3nnc(NC(=O)COc4ccc(F)cc4)s3)nc12	-3%	.	5%	-6%	0%	4%
Cc1ccc(OCC(=O)Nc2ccc(C(=O)Nc3ccccc3C(=O)O)cc2)cc1C	.	?	-15%	-2%	.	.
C1=Nc2c(NCc3ccccc3)ncnc2Oc2ccccc21	2%	-7%	3.7µM*	1µM*	-4%	-8%
Oc1c(Br)cc(/C=N/n2c(-c3ccccc3)n[nH]c2=S)c(O)c1Br	1%	6.7µM*	-22%	?	-4%	?
Cc1ccc(OCC(=O)Nc2ccc(-c3nc4ccc(C)cc4o3)cc2)cc1	3%	.	16µM*	18µM*	-6%	1%
O=C(CCCN1C(=O)C2CCCCN2C1=O)N1CCN(c2ccc([N+](=O)[O-])cc2)CC1 (stereo not given)	-1%	-1%	?	23µM*	-5%	-1%
CC(C)COc1ccc(C(=O)CCN2CCCCC2)cc1	-3%	21µM*	5.2µM*	2.9µM*	-1%	?
Cc1cccc(N2CCN(C3(c4ccccc4)C(=O)c4ccccc4C3=O)CC2C)c1 (stereo not given)	10%	.	-29%	?	-17%	8%
CCOc1ccc(CCNC(=O)c2ccc(CS(=O)Cc3cccc(Cl)c3)o2)cc1 (stereo not given)	4%	27µM*	?	15µM*	-7%	?
Cc1ccc2nc(C(=O)N3CCc4c([nH]c5ccccc45)C3c3ccccn3)cn2c1 (stereo not given)	6%	-3%	?	21µM*	-10%	-2%
CN(C)S(=O)(=O)c1ccc(NC(=O)N2CCN(c3ccccc3)CC2)cc1	2%	-13%	-23%	-8%	-3%	-11%
COc1cccc(-c2cc(NCc3cccs3)ncn2)c1	-3%	.	?	?	-23%	0%
CCn1c(SCC(=O)N2CCN(c3ccc(Cl)cc3)CC2)nc2ccccc2c1=O	5%	0%	?	?	-15%	-1%
CC(CSc1nc2ccccc2s1)Cn1c(N2CCCC2)nc2c1c(=O)[nH]c(=O)n2C (stereo not given)	8%	-10%	?	16µM*	-2%	-8%
